Assay [1] is described as follows: A CellTox Green Cytotoxicity Assay to monitor cytotoxicity in HEK293 cells - 40 hour (AID 1224871). Also: nearly all actives have a fitted effect of over 45% in size. Also: potency is read from the fitted curve at half-maximal effect. The gist of the method:
(§1)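 Read-out: fluorescence of a cell-impermeant cyanine dye staining DNA of dead cells, proportional to cytotoxicity. HEK293, 600 cells/well with reagent, compound (23 nL DMSO) added after 5 h; reads at 0, 8, 16, 24, 32, 40 h.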

A short description of assay [2]: qHTS RealTime-Glo MT Cell Viability Assay in HepG2 cells - 8 hour (AID 1224873). Also: nearly all actives have a fitted effect of over 55% in size. Also: potency is read from the fitted curve at half-maximal effect. The gist of the method:
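HepG2 cells mixed with RealTime-Glo MT reagents (NanoLuc plus cell-permeant prosubstrate) were seeded at 600 cells/well, incubated 5 h at 37 C/5% CO2, then pinned with compounds in DMSO; nonlytic luminescence tracked viability during 40 h treatment.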

Assay [3] can be described thus: A CellTox Green Cytotoxicity Assay to monitor cytotoxicity in HEK293 cells - 24 hour (AID 1224875). Also: nearly all actives have a fitted effect of over 45% in size. Also: potency is read from the fitted curve at half-maximal effect. The essentials:
as §1

Assay [4] in a line: A CellTox Green Cytotoxicity Assay to monitor cytotoxicity in HepG2 cells - 16 hour (AID 1224876). Also: % is scaled to controls: 0 for no effect and ±100 for the full control effect; nearly all actives have a fitted effect of over 45% in size. The gist of the method: (§2)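 HepG2, 600 cells/well premixed w/ CellTox Green; 5 h settle, 37 C/5% CO2; pintool cpd add (DMSO); 37 C, 40 h; fluorescence read at 0, 8, 16, 24, 32, 40 h.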
The nature of assay [5]: qHTS RealTime-Glo MT Cell Viability Assay in HepG2 cells - 32 hour (AID 1224877). Also: nearly all actives have a fitted effect of over 55% in size. Also: potency is read from the fitted curve at half-maximal effect. The gist of the method:
(§3)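 Cell number in HepG2 cultures estimated from NanoLuc luminescence generated by metabolic reduction of a prosubstrate by living cells. The homogeneous, nonlytic format allowed repeated reads at 0, 8, 16, 24, 32 and 40 h of compound exposure.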

Assay [6] in a line: A CellTox Green Cytotoxicity Assay to monitor cytotoxicity in HepG2 cells - 24 hour (AID 1224878). Also: nearly all actives have a fitted effect of over 45% in size. Also: potency is read from the fitted curve at half-maximal effect. As to Cytotoxicity: % is scaled to controls: 0 for no effect and ±100 for the full control effect. The essentials:
as §2

A short description of assay [7]: A CellTox Green Cytotoxicity Assay to monitor cytotoxicity in HepG2 cells - 40 hour (AID 1224879). Also: nearly all actives have a fitted effect of over 40% in size. Also: potency is read from the fitted curve at half-maximal effect. The essentials:
as §2

Assay [8] can be described thus: A CellTox Green Cytotoxicity Assay to monitor cytotoxicity in HEK293 cells - 32 hour (AID 1224881). Also: nearly all actives have a fitted effect of over 40% in size. Also: potency is read from the fitted curve at half-maximal effect. The essentials: as §1
Assay [9] in a line: A CellTox Green Cytotoxicity Assay to monitor cytotoxicity in HepG2 cells - 0 hour (AID 1224882). Also: % is scaled to controls: 0 for no effect and ±100 for the full control effect; nearly all actives have a fitted effect of over 35% in size. The essentials:
as §2

Assay [10] in a line: A CellTox Green Cytotoxicity Assay to monitor cytotoxicity in HepG2 cells - 32 hour (AID 1224883). Also: nearly all actives have a fitted effect of over 50% in size. Also: potency is read from the fitted curve at half-maximal effect. The essentials:
as §2

Assay [11] in a line: A CellTox Green Cytotoxicity Assay to monitor cytotoxicity in HEK293 cells - 8 hour (AID 1224884). Also: nearly all actives have a fitted effect of over 35% in size. Also: potency is read from the fitted curve at half-maximal effect. The gist of the method:
as §1

A short description of assay [12]: qHTS RealTime-Glo MT Cell Viability Assay in HepG2 cells - 16 hour (AID 1224885). Also: nearly all actives have a fitted effect of over 50% in size. Also: potency is read from the fitted curve at half-maximal effect. The essentials: as §3
The nature of assay [13]: A CellTox Green Cytotoxicity Assay to monitor cytotoxicity in HEK293 cells - 16 hour (AID 1224888). Also: nearly all actives have a fitted effect of over 35% in size. Also: potency is read from the fitted curve at half-maximal effect. The gist of the method:
as §1

Assay [14] is described as follows: A CellTox Green Cytotoxicity Assay to monitor cytotoxicity in HepG2 cells - 8 hour (AID 1224890). Also: nearly all actives have a fitted effect of over 45% in size. Also: potency is read from the fitted curve at half-maximal effect. The gist of the method:
as §2

A short description of assay [15]: qHTS RealTime-Glo MT Cell Viability Assay in HEK293 cells - 8 hour (AID 1224887). Also: nearly all actives have a fitted effect of over 50% in size. Also: potency is read from the fitted curve at half-maximal effect. The gist of the method: (§4)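 Luminescence readout at each listed time point; HEK293, 600 cells/well, RealTime-Glo MT reagent added with cells; compounds pinned (23 nL in DMSO) after 5 h at 37 C; continuous culture at 37 C.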
The nature of assay [16]: qHTS RealTime-Glo MT Cell Viability Assay in HepG2 cells - 0 hour (AID 1224889). Also: nearly all actives have a fitted effect of over 50% in size. Also: potency is read from the fitted curve at half-maximal effect. The essentials: as §3
A short description of assay [17]: qHTS RealTime-Glo MT Cell Viability Assay in HEK293 cells - 0 hour (AID 1224880). The gist of the method:
as §4

Assay [18] in a line: qHTS RealTime-Glo MT Cell Viability Assay in HEK293 cells - 40 hour (AID 1224874). Also: nearly all actives have a fitted effect of over 50% in size. Also: potency is read from the fitted curve at half-maximal effect. As to max response: % is scaled to controls: 0 for no effect and ±100 for the full control effect. The settings on record: RealTime-Glo luminescence; max response: stronger effect = lower value. The gist of the method:
as §4

The nature of assay [19]: qHTS RealTime-Glo MT Cell Viability Assay in HEK293 cells - 24 hour (AID 1224886). Also: nearly all actives have a fitted effect of over 50% in size. Also: potency is read from the fitted curve at half-maximal effect. The essentials: (§5)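 Homogeneous bioluminescent viability format in HEK293 cells (600 cells/well). Following 5 h at 37 C/5% CO2, 23 nL compound was pintooled; the signal was measured repeatedly during 40 h incubation.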
A short description of assay [20]: qHTS RealTime-Glo MT Cell Viability Assay in HEK293 cells - 16 hour (AID 1224872). The gist of the method: as §5

Where “and” joins values, the source holds several entries; their conditions need not be identical. Equal entries are not always repeated. A number with no mark means an inactive call. Records with an inconclusive call do not appear. Calls of active or inactive are those of the source. Calls follow the shape of the dose curve; as a rule, active = well fitted curve in the direction sought with a large enough effect in the repeat runs; inconclusive = weak or mixed curves; inactive = no such curve, though single readings can be large; an effect the other way counts as inactive or inconclusive.

On to `CC(=O)C(Cl)(Cl)Cl`, for which the Potency entry in [1], in assay [2], in [3], in [4], in assay [5] and in assay [6] was “inactive” in each case. The Potency entry in [7], in assay [8], in assay [9], in assay [10], in assay [11] and in assay [12] was “inactive” each time. For the same molecule, the Potency entry in [13] and in [14] was “inactive” each time.

For the molecule `CCOc1cc(C(C)(C)C)ccc1C1COC(c2c(F)cccc2F)=N1` (stereo unspecified), the Potency result in [1], in assay [2], in assay [3], in assay [4], in [5] and in [6] was “inactive” each time. Further, the Potency entry in assay [7], in assay [8], in assay [9], in assay [11], in [12] and in [15] was “inactive” each time. The Potency result in assay [13], in assay [16] and in assay [14] was “inactive” in each case.

For `Oc1c(Br)c(Br)c(Br)c(Br)c1Br`, the Potency result in [1], in assay [2], in assay [3], in [4], in assay [5] and in [6] was “inactive” throughout. Further, the Potency entry in assay [7], in assay [17], in assay [8], in [9], in [10] and in [12] was “inactive” each time. For the same molecule, the Potency result in assay [13], in assay [16] and in assay [14] was “inactive” throughout.

With `CC(C)CCCCCCCOP(=O)(Oc1ccccc1)Oc1ccccc1`, the Potency entry in assay [1], in [2], in assay [3], in assay [4], in [5] and in assay [6] was “inactive” each time. Besides, the Potency result in assay [7], in assay [17], in assay [8], in [9], in assay [11] and in assay [12] was “inactive” throughout. Besides, the Potency result in [13], in assay [16] and in [14] was “inactive” throughout. For the same molecule, in [18], the max response was -33.6%.

Regarding `COc1cccc2c1C(=O)c1c(O)c3c(c(O)c1C2=O)C[C@@](O)(C(=O)CO)CC3OC1CC(N2CCOC(OC)C2)C(O)C(C)O1` (stereo partly specified), the Potency result in [1], in [3], in [17], in assay [8], in assay [9] and in assay [11] was “inactive” in each case. In addition, the Potency result in assay [13] and in assay [16] was “inactive” each time. Further, the Potency in assay [18] is 0.0213 µM (active); in assay [5], 0.0425 µM (active); in assay [7], 42.5 nM (active); in assay [19], 0.0535 µM (active); in assay [14] it was 21.3 µM (active).

For `ClCc1ccccc1CCl`, the Potency in assay [1] was 49 µM (active). Besides, the Potency entry in assay [2], in assay [3], in assay [4], in [5], in assay [17] and in assay [9] was “inactive” throughout. Also, the Potency entry in assay [11], in assay [12], in assay [15], in assay [13], in [16] and in [14] was “inactive” in each case.

With `O=c1c(C2CC(c3ccc(-c4ccc(Br)cc4)cc3)Cc3ccccc32)c(O)sc2ccccc12` (stereo unspecified), the Potency entry in assay [1], in [3], in [4], in assay [6], in assay [7] and in [8] was “inactive” each time. Moreover, the Potency entry in [9], in assay [10], in assay [19], in assay [15], in assay [13] and in [14] was “inactive” in each case. Moreover, the max response in [18] was -20.8%. In assay [16], the Potency is 6.74 µM (active).

Turning to `CCCCCCCCCCCCCCCC[n+]1ccccc1`, the Potency in assay [1] was 34.2 µM (active) [middle of 4 runs]; in assay [2], 57.5 µM (active) and 49 µM (active) and 48.3 µM (active); in assay [7] it was 15.5 µM (active) [middle of 4 runs]; in [10], 15.5 µM (active) [middle of 4 runs]; in assay [11] it was 49 µM (active) [middle of 4 runs]; in assay [19], 9.52 µM (active) [middle of 4 runs]. The Potency in assay [15] is 45.7 µM (active) and 54.9 µM (active) and 54.2 µM (active); in assay [13] it was 49 µM (active) [middle of 4 runs]; in assay [14], 49 µM (active) and 48.3 µM (active) and 16.9 µM (active). Also, the Potency result in assay [17], in [9] and in assay [16] was “inactive” in each case.

Turning to `Nc1ccccc1C(=O)Oc1ccc2ccccc2c1`, the Potency result in [1], in assay [3], in assay [4], in assay [5], in assay [17] and in [8] was “inactive” in each case. Besides, the Potency entry in assay [11], in assay [12], in assay [13], in assay [16] and in [14] was “inactive” in each case. Besides, the max response in assay [18] is -20.2%.

Take `ClC1=C(Cl)C2(Cl)C3C(Cl)C=CC3C1(Cl)C2(Cl)Cl` (stereo unspecified): the Potency was 55.2 µM (active) and 49 µM (active) in [1]; 49.2 µM (active) and 49 µM (active) in assay [18]; 49.2 µM (active) and 49 µM (active) in assay [3]; 55.2 µM (active) and 49 µM (active) in assay [8]; 54.9 µM (active) in assay [10]; 43.8 µM (active) and 49 µM (active) in [19]. For the same molecule, the Potency in assay [13] is 55.2 µM (active) and 49 µM (active). For the same molecule, the Potency entry in assay [17], in assay [9] and in assay [16] was “inactive” each time.

Regarding `Cc1cc(N=Nc2ccccc2C)ccc1N`, the Potency in assay [1] is 49 µM (active); in [18] it was 21.9 µM (active); in [7], 21.9 µM (active) and 19.5 µM (active); in [19], 21.9 µM (active) and 19.5 µM (active); in assay [15], 21.9 µM (active) and 19.5 µM (active). Besides, the Potency result in assay [5], in [6], in assay [17], in assay [9], in [11] and in assay [13] was “inactive” each time. The Potency result in assay [16] and in assay [14] was “inactive” in each case.

With `CCN(CC)C(=S)[S-].CCN(CC)C(=S)[S-].[Zn+2]`, the Potency is 5.45 µM (active) in [1]; 2.73 µM (active) in [18]; 15.4 µM (active) in assay [3]; 13.7 µM (active) in assay [5]; 12.2 µM (active) in assay [6]; 10900 nM (active) in [7]. The Potency in assay [8] is 15.4 µM (active); in assay [10], 9.69 µM (active); in assay [12], 13.7 µM (active); in assay [19] it was 4.86 µM (active). Further, the Potency result in [17], in [9], in [11], in assay [13], in assay [16] and in assay [14] was “inactive” in each case.

Regarding `CC(C)(O)c1cnn2c(-c3ccc(F)c(-c4c(F)cccc4C#N)c3)cnc2n1`, the Potency in assay [20] is 5.49 µM (active); in [18] it was 4.9 µM (active); in assay [19], 5.49 µM (active); in assay [15], 6.16 µM (active). The Potency result in [2], in assay [3], in assay [4], in assay [5], in [6] and in assay [7] was “inactive” each time. In addition, the Potency entry in assay [9], in [10], in assay [11], in [12], in assay [13] and in [14] was “inactive” each time.

`COC(=O)N(C(=O)N1COC2(C(=O)OC)Cc3cc(Cl)ccc3C2=N1)c1ccc(OC(F)(F)F)cc1` (stereo unspecified): the Potency result in [1], in assay [2], in assay [3], in assay [5], in assay [6] and in [7] was “inactive” throughout. Also, the Potency entry in assay [17], in assay [8], in assay [10], in assay [12], in assay [13] and in assay [16] was “inactive” in each case. Moreover, the Potency entry in assay [14] was “inactive”.

Turning to `[Cl][Sb]([Cl])[Cl]`, the Potency in assay [1] is 24.5 µM (active). Moreover, the Potency entry in [2], in [3], in assay [4], in assay [5], in assay [6] and in assay [17] was “inactive” throughout. Besides, the Potency result in assay [8], in assay [9], in [12], in assay [15], in assay [13] and in [16] was “inactive” each time. Besides, the Potency entry in assay [14] was “inactive”.

For the origin of these results see PubChem BioAssay (Tox21).
